# Measurements from PubChem BioAssay (Tox21).
# Several values for one entry are separate records, joined by “and”; a condition that tells them apart may be missing. Equal entries are not always repeated. Results filed as inconclusive are left out. Where a call stands in place of a potency, no number is given. Some structures have more than one record in an assay (separate samples or runs), and their calls can disagree. Activity calls are given as the source filed them. Unless noted, calls come from the whole dose curve; as a rule, active = well fitted curve in the direction sought with a large enough effect in the repeat runs; inconclusive = weak or mixed curves; inactive = no such curve, though single readings can be large; an effect the other way counts as inactive or inconclusive.
# Experiments:
# [1] = qHTS assay to identify small molecule agonists of the vitamin D receptor (VDR) signaling pathway - cell viability counter screen (AID 743224); details: VDR-bla HEK293T viability, CellTiter-Glo luminescence, 16 h; series mostly up to 62.6 µM; note: nearly all actives have a fitted effect of over 50% in size; note: potency is the fitted concentration of half-maximal effect
# How it was run: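 Plated VDR-bla cells (4 h, 37C) received compound, incubated 16 h, then LiveBLAzer substrate 2 h RT; CellTiter-Glo added afterwards, luminescence read at 30 min.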
# [2] = qHTS assay to identify small molecule antagonists of the vitamin D receptor (VDR) signaling pathway - cell viability counter screen (AID 743225); details: VDR-bla HEK293T viability, CellTiter-Glo luminescence, 16 h; series mostly up to 61 µM; note: nearly all actives have a fitted effect of over 50% in size; note: potency is the fitted concentration of half-maximal effect
# How it was run: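 Cytotoxicity counter screen read by CellTiter-Glo luminescence (30 min, room temperature) in the same wells as the VDR-bla antagonist readout. HEK 293T VDR-UAS-bla cells had 16 h at 37C with compound and 3 nM (final) 1-alpha,25-dihydroxyvitamin D3, then 2 h with FRET substrate.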
# [3] = qHTS assay to identify small molecule agonists of the NFkB signaling pathway (AID 1159509; active = well fitted curve in the direction sought with a large enough effect in the signal ratio in the repeat runs, not every such curve was filed as active; the % refers to the signal ratio); details: NFkB-bla ME-180 cells, beta-lactamase FRET ratio, 5 h; series mostly up to 61 µM
# How it was run: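 ME-180 NFkB-bla, 2,000 cells/well, overnight plating; cpd pinned in DMSO, 5 h 37 C; B/G FRET substrate 1.5 h RT; ex 405, em 460/530 nm.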
# [4] = qHTS assay to identify small molecule agonists of the NFkB signaling pathway - cell viability counter screen (AID 1159515; calls by dose curve; note: nearly all actives have a fitted effect of over 55% in size; note: potency is the fitted concentration of half-maximal effect); details: NFkB-bla ME-180 viability, CellTiter-Glo luminescence, 5 h; series mostly up to 61 µM
# How it was run: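 Using the same wells as the NFkB reporter read, ME-180 NFkB-bla cells given compounds for 5 hr were assessed for viability via CellTiter-Glo, with luminescence taken after a 30 min room-temperature incubation.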
# [5] = qHTS assay to identify small molecule agonists of the endoplasmic reticulum stress response signaling pathway (AID 1159516; active = well fitted activation curve with a large enough effect in the signal ratio in the repeat runs, not every such curve was filed as active; the % refers to the signal ratio; note: potency is the fitted concentration of half-maximal effect); details: ESRE-bla HeLa, ER stress beta-lactamase reporter, 5 h; series mostly up to 61 µM
# How it was run: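 An ESRE-bla HeLa cell assay: compounds were pin-transferred from DMSO onto overnight-plated cells and left 5 hr at 37 C. Substrate was then loaded for 2 hr at room temperature before reading fluorescence at 460 nm and 530 nm.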
# [6] = qHTS assay to identify small molecule agonists of the endoplasmic reticulum stress response signaling pathway - cell viability counter screen (AID 1159517; calls by dose curve; note: nearly all actives have a fitted effect of over 50% in size; note: potency is the fitted concentration of half-maximal effect); details: ESRE-bla HeLa viability, CellTiter-Glo luminescence, 5 h; series mostly up to 61 µM
# How it was run: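 HeLa cells carrying an ESRE-driven beta-lactamase reporter receive compound for 5 hr at 37 C. Cell viability is then gauged with CellTiter-Glo by luminescence, 30 min at room temperature.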
# [7] = qHTS assay to identify small molecule antagonists of the retinoid-related orphan receptor gamma (ROR-gamma) signaling pathway - cell viability counter screen (AID 1159520); details: Tet-on RORgamma CHO cells viability, ATP luminescence, 16 h; series mostly up to 92.4 µM; note: nearly all actives have a fitted effect of over 50% in size; note: potency is the fitted concentration of half-maximal effect
# How it was run: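 Cytotoxicity was read from cellular ATP (CellTiter-Glo luminescence) after 16 hr at 37 C with 1 uM doxycycline induction. The inducer was added 2 hr after compound transfer to Tet-on ROR gamma CHO cells.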
# [8] = target: Nuclear receptor ROR-gamma (Homo sapiens) (UniProt P51449); assay: qHTS assay to identify small molecule antagonists of the retinoid-related orphan receptor gamma (ROR-gamma) signaling pathway (AID 1159521; note: nearly all actives have a fitted effect of over 50% in size; note: potency is the fitted concentration of half-maximal effect); details: Tet-on RORgamma CHO cells, RORE-luciferase, 16 h; series mostly up to 92.4 µM
# How it was run: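 Antagonist read-out: drop in luminescence (ONE-Glo) from an RORE-LUC reporter in CHO cells with doxycycline-inducible ROR-gamma; 2 hr compound pretreatment, 1 uM doxycycline, 16 hr incubation at 37 C.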
# [9] = qHTS assay to identify small molecule agonists of the AP-1 signaling pathway - cell viability counter screen (AID 1159525; calls by dose curve; note: nearly all actives have a fitted effect of over 55% in size; note: potency is the fitted concentration of half-maximal effect); details: ME-180 AP-1-bla cells viability, ATP luminescence, 5 h; series mostly up to 76.8 µM
# How it was run: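 Luminescent ATP readout (Cell Titer Glo, 30 min RT), normalised to DMSO and tetra n-octyl ammonium bromide controls. Cells were ME-180 AP-1-bla in 0.5% dialyzed FBS Opti-MEM, with a 5 h, 37 °C compound exposure.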
# [10] = qHTS assay to identify small molecule agonists of the AP-1 signaling pathway (AID 1159526; calls by dose curve); details: ME-180 (cervical carcinoma) AP-1-bla reporter, beta-lactamase FRET ratio, 5 h; series mostly up to 76.8 µM
SMILES,Potency [1],Potency [2],outcome [3],Potency [4],Potency [5],Potency [6],Potency [7],Potency [8],Potency [9],outcome [10],"viability change, negative = cytotoxic [9]",activation [10]
CC(C)OC=O,52 µM (active) and inactive,inactive,inactive,inactive,inactive,inactive,inactive,inactive,inactive,inactive,,
c1cc(-c2ccncc2)ccn1,inactive,inactive,inactive,inactive,inactive,inactive,inactive,inactive,inactive,inactive,,
O=C(c1ccc(OCCN2CCCCC2)cc1)c1c(-c2ccc(O)cc2)sc2cc(O)ccc12,55 µM (active) and 21.9 µM (active) and 33.5 µM (active),17.4 µM (active),inactive,55 µM (active) and 54.9 µM (active) and inactive,inactive,inactive,61.2 µM (active) and inactive,13.7 µM (active) and 19.3 µM (active),inactive,inactive,,
c1ccncc1,inactive,inactive,inactive,inactive,inactive,inactive,inactive,inactive,inactive,inactive,,
CCOCCOCCO,inactive,inactive,inactive,inactive,inactive,inactive,inactive,inactive,inactive,inactive,,
Brc1cc(Oc2cc(Br)c(Br)c(Br)c2Br)c(Br)c(Br)c1Br,inactive,inactive,inactive,1.56 µM (active) and inactive,inactive,inactive,inactive,inactive,55.2 µM (active) and inactive,inactive,,
CCC(C)c1ccccc1O (stereo unspecified),inactive,inactive,inactive,inactive,inactive,inactive,inactive,inactive,inactive,inactive,,
CCC(C)CO (stereo unspecified),inactive,inactive,inactive,inactive,inactive,inactive,inactive,inactive,inactive,inactive,,
NNc1ccc(C(=O)O)cc1,inactive,inactive,inactive,inactive,inactive,inactive,inactive,inactive,inactive,inactive,,
Cc1ccc2c(n1)Oc1ccc(C(C)C(=O)OCC(=O)N(C)C)cc1C2 (stereo unspecified),inactive,inactive,inactive,inactive,inactive,inactive,inactive,inactive,inactive,inactive,,
O=S(=O)(O)c1ccc(O)cc1,inactive,inactive,inactive,inactive,inactive,inactive,inactive,inactive,inactive,inactive,,
Nc1ccc(Cl)cc1Cl,inactive,inactive,inactive,inactive,inactive,inactive,inactive,inactive,inactive,inactive,,
CC(C)OC(=O)C(C)(C)Oc1ccc(C(=O)c2ccc(Cl)cc2)cc1,13.8 µM (active) and inactive,inactive,inactive,inactive,inactive,inactive,inactive,68.6 µM (active),inactive,inactive,,
COC(=O)CCC(=O)OC,inactive,inactive,inactive,inactive,inactive,inactive,inactive,inactive,inactive,inactive,,
COc1c(Cl)c(Cl)c(Cl)c(Cl)c1Cl,inactive,inactive,inactive,inactive,inactive,inactive,inactive,inactive,inactive,inactive,,
Nc1ncnc2nc[nH]c12,inactive,inactive,inactive,inactive,inactive,inactive,inactive,inactive,inactive,inactive,,
Cn1cnc([N+](=O)[O-])c1Sc1ncnc2nc[nH]c12,,inactive,inactive,inactive,inactive,inactive,inactive,30.5 µM (active) and inactive,inactive,inactive,,
CCCCCCCCCC(=O)OC,inactive,inactive,inactive,inactive,inactive,inactive,inactive,inactive,inactive,inactive,,
COC(C)COC(C)COC(C)CO (stereo unspecified),inactive,inactive,inactive,inactive,inactive,inactive,inactive,inactive,inactive,inactive,,
c1ccc2c(c1)c1cccc3ccc4cccc2c4c31,inactive,inactive,inactive,inactive,48.6 µM (active),inactive,inactive,inactive,inactive,inactive,,
O=[N+]([O-])c1ccc2c(c1)Cc1ccccc1-2,inactive,inactive,inactive,inactive,inactive,inactive,inactive,inactive,inactive,inactive,,
CCCCC(CC)COCC1CO1 (stereo unspecified),inactive,inactive,inactive,inactive,inactive,inactive,inactive,inactive,inactive,inactive,,
CN1C(C(=O)Nc2ccccn2)=C(O)c2ccccc2S1(=O)=O,inactive,inactive,inactive,inactive,inactive,inactive,inactive,inactive,inactive,inactive,,
O=C(COc1ccc(Cl)cc1)N1CCN(Cc2ccc3c(c2)OCO3)CC1,inactive,inactive,inactive,inactive,inactive,inactive,inactive,inactive,inactive,inactive,,

SMILES,Potency [1],Potency [2],outcome [3],Potency [4],Potency [5],Potency [6],Potency [7],Potency [8],Potency [9],outcome [10],"viability change, negative = cytotoxic [9]",activation [10]
CC(C)OB(OC(C)C)OC(C)C,inactive,inactive,inactive,inactive,inactive,inactive,inactive,inactive,inactive,inactive,,
COC(=O)c1ccccc1,inactive,inactive,inactive,inactive,inactive,inactive,inactive,inactive,inactive,inactive,,
CC(C)Oc1ccc2c(=O)c(-c3ccccc3)coc2c1,inactive,inactive,inactive,inactive,inactive,inactive,inactive,inactive,inactive,inactive,,
NC=O,inactive,inactive,inactive,inactive,inactive,inactive,inactive,inactive,inactive,inactive,,
CCCC(=O)O,inactive,inactive,inactive,inactive,inactive,inactive,inactive,inactive,inactive,inactive,,
Cc1ncc[nH]1,inactive,inactive,inactive,inactive,inactive,inactive,inactive,inactive,inactive,inactive,,
COC(=O)Nc1nc2ccc(S(=O)c3ccccc3)cc2[nH]1 (stereo unspecified),inactive,inactive,inactive,inactive,inactive,inactive,inactive,inactive,inactive,inactive,,
CNCCCC12CCC(c3ccccc31)c1ccccc12,21.9 µM (active) and inactive,15.5 µM (active),inactive,inactive,inactive,,61.1 µM (active) and inactive,34.4 µM (active) and inactive,inactive,,,
O=C1c2cccc(O)c2C(=O)c2c(O)cccc21,inactive,inactive,inactive,inactive,,inactive,inactive,inactive,inactive,,,
CCOC(=O)C(C#N)=C(c1ccccc1)c1ccccc1,inactive,,inactive,inactive,inactive,inactive,inactive,,inactive,inactive,,
CN(C)CCC=C1c2ccccc2CCc2ccccc21,49 µM (active) and 21.9 µM (active),,inactive,inactive,inactive,inactive,inactive,30.6 µM (active) and inactive,inactive,,,
CC(C)=CCC/C(C)=C\CO,inactive,,,inactive,inactive,inactive,inactive,inactive,inactive,inactive,,
O=C1OC2(c3cc(Br)c(O)c(Br)c3Oc3c2cc(Br)c(O)c3Br)c2c(Cl)c(Cl)c(Cl)c(Cl)c21,inactive,inactive,inactive,inactive,,inactive,inactive,,inactive,inactive,,
CCCCc1oc2ccccc2c1C(=O)c1cc(I)c(OCCN(CC)CC)c(I)c1,15.6 µM (active) and 26.6 µM (active),,inactive,31.1 µM (active) and 26.8 µM (active),inactive,39.2 µM (active),43.6 µM (active),19.5 µM (active) and 26.6 µM (active),31.1 µM (active),,,
OCCO,inactive,,inactive,inactive,inactive,inactive,inactive,,inactive,inactive,,
COC(=O)C1=C(C)NC(C)=C(C(=O)OCCN(C)Cc2ccccc2)C1c1cccc([N+](=O)[O-])c1 (stereo unspecified),54.6 µM (active),,inactive,inactive,inactive,inactive,60.8 µM (active),30.5 µM (active) and 29.8 µM (active),inactive,,,
COc1ccc(C(=O)CC(=O)c2ccc(C(C)(C)C)cc2)cc1,inactive,inactive,inactive,inactive,inactive,inactive,inactive,,inactive,inactive,,
Cc1ccc(C(=O)c2cc(O)c(O)c([N+](=O)[O-])c2)cc1,,inactive,inactive,inactive,inactive,inactive,inactive,27.3 µM (active) and 26.6 µM (active),inactive,inactive,,
CCCCC/C=C/C=C/C=O,inactive and 49 µM (active),,inactive,inactive,,inactive,,inactive,inactive,inactive,,
O=CCCCC=O,inactive,,inactive,inactive,,54.9 µM (active),61.1 µM (active),29.6 µM (active) and inactive,inactive,inactive,,
O=C(Nc1ccc([N+](=O)[O-])cc1Cl)c1cc(Cl)ccc1O,549 nM (active) and 651 nM (active),,inactive,inactive,,,1.54 µM (active) and 920 nM (active),inactive,,,2.04% [at 15.8 µM] (inactive),4.2% [at 15.8 µM] (inactive)
C#C[C@]1(O)CC[C@H]2[C@@H]3CCc4cc(OC)ccc4[C@H]3CC[C@@]21C,inactive,,inactive,inactive,inactive,inactive,inactive,inactive,inactive,,,
CC1=CCC(C(C)(C)O)CC1 (stereo unspecified),inactive,inactive,inactive,inactive,inactive,inactive,inactive,,inactive,inactive,,
COc1cccc2c1C(=O)c1c(O)c3c(c(O)c1C2=O)C[C@@](O)(C(=O)CO)C[C@@H]3O[C@H]1C[C@H](N)[C@H](O)[C@H](C)O1,inactive,,inactive,inactive,,inactive,inactive and 26.6 µM (active),inactive,inactive,inactive,,
